Consider 76 compounds from PubChem BioAssay AID1851 (National Center for Advancing Translational Sciences (NCATS), 2009).

About 2,600 (16%) of roughly 16,000 compounds were called active. Another 20% or so got no clear call; they are omitted. Calls come from the whole dose curve; as a rule, active = well fitted curve in the direction sought with a large enough effect; inconclusive = small, poorly fitted or top-dose-only effect, or effect the other way; inactive = no such curve, though single readings can be large or run the other way. Only a sample is shown.
% is set by controls: 0 for no effect and ±100 for the full control effect.

The target of this assay is Cytochrome P450 2D6 (Homo sapiens) (UniProt P10635). Kind of assay: Cytochrome panel assay with activity outcomes. Particulars: recombinant CYP, pro-luciferin dealkylation, luminescence, p450-cyp2d6; series mostly up to 57.1 µM.
Sequence of Cytochrome P450 2D6 (Homo sapiens) (P10635 whole entry, looked up): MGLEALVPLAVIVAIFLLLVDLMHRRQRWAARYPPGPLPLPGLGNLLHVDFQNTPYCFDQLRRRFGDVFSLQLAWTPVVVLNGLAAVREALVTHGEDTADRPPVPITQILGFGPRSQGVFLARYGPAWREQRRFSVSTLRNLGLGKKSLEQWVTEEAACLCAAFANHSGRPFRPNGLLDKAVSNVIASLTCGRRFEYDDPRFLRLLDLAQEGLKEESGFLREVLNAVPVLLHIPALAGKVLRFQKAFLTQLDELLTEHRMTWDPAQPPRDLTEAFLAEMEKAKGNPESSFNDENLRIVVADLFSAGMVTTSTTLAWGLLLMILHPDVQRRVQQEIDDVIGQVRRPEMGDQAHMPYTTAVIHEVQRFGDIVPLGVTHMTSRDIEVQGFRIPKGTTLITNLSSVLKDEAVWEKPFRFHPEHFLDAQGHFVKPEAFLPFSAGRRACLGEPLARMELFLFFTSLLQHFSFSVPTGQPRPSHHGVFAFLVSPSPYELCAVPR
For orientation: AC50 means the concentration at which the activity in the assay is half-maximal. Take `O=C(c1ccc2nc3ccc(Cl)cc3c(=O)n2c1)N1CCOCC1`: the AC50 entry is “inactive”.

Consider `c1cncc(-c2cncnc2-n2ccnc2)c1`, for which the AC50 entry was “inactive”.

Consider `CC(=O)OC[C@@H]1O[C@H](C/C=N\O[C@@H]2O[C@H](COC(C)=O)[C@@H](OC(C)=O)[C@H](OC(C)=O)[C@H]2OC(C)=O)C=C[C@@H]1OC(C)=O`, for which the AC50 was 3.98 µM (active).

With `CCCCNC(=O)CSc1nc2ccccc2c(=O)n1CCNC(C)=O`, the AC50 result was “inactive”.

As for `COc1ccc(CCN=CC2=C(O)CC(C)(C)CC2=O)cc1`, the AC50 entry was “inactive”.

For `COC(=O)c1c(C)[nH]c(C)c1C(=O)c1ccccc1Cc1ccccc1`, the AC50 entry is “inactive”.

Turning to `Cc1cc(Cl)ccc1Oc1ncnc2oc(-c3ccccc3)cc12`, the AC50 result was “inactive”.

`CCOC(=O)CCN1C(=O)[C@H]2[C@H]3[C@H](O)[C@H](O)C/C(=N/O[C@@H]4O[C@@H](COC(C)=O)[C@@H](OC(C)=O)[C@@H](OC(C)=O)[C@H]4OC(C)=O)[C@H]3CC[C@@H]2C1=O`: the AC50 was 3.16 µM (active).

For the compound `C[C@@H]1NC(=O)C/C=C\[C@@H](C)[C@@H]2C=C[C@H](O)[C@@H](COC(=O)[C@H](C)NC(=O)C/C=C\[C@@H](C)[C@@H]3C=C[C@H](O)[C@@H](COC1=O)O3)O2`, the activity, negative = inhibition is 9.45% [at 11.4 µM] (inactive).

With `O[C@H](C[C@@H]1CCCCN1)c1ccc2c(c1)oc1ccccc12`, the concentration at half-maximal activity (AC50) is 0.1 µM (active).

Turning to `CC1CCCC(NC(=O)C2CCN(S(=O)(=O)N3CCOCC3)CC2)C1C` (stereo unspecified), the AC50 result was “inactive”.

For `CC(=O)c1cnc2cc(C)nn2c1C`, the AC50 entry was “inactive”.

In the case of `CCCOc1ccc(C(=O)NNC(=S)NC(=O)CC)cc1`, the AC50 entry was “inactive”.

Take `CC(=O)OC[C@@H]1O[C@H](C/C=N\OCC[C@H]2C=C[C@H](OC(C)=O)[C@@H](COC(C)=O)O2)C=C[C@@H]1OC(C)=O`: the activity, negative = inhibition was -6.46% [at 11.4 µM] (inactive).

As to `N[C@@H](Cc1nn[nH]n1)C(=O)O`, the activity, negative = inhibition is 7.47% [at 11.4 µM] (inactive).

As to `Cc1ccccc1OC/C(O)=C(\C#N)c1nc2ccccc2[nH]1`, the AC50 entry was “inactive”.

For `Cc1ccccc1OCC(=O)NC(=S)Nc1ccc(Br)c(C)n1`, the AC50 entry was “inactive”.

Turning to `Cc1ccc(Sc2cc(Cl)nc(N)n2)cc1`, the AC50 result is “inactive”.

As for `COc1ccc(N(C)C(=O)c2ccc3nc(-c4ccccc4)c(-c4ccccc4)nc3c2)cc1`, the AC50 entry is “inactive”.

On to `COc1ccccc1NC(=O)Nc1nnc(-c2ccco2)s1`, for which the AC50 entry was “inactive”.

Take `Cc1ccc(-c2csc(N3CCC(NS(=O)(=O)c4ccc5c(c4)OCCO5)CC3)n2)cc1`: the AC50 result is “inactive”.

On to `COc1ncc2nc(-c3cc(F)cc(F)c3)c(=O)n(CCC#N)c2n1`, for which the AC50 result is “inactive”.

Take `COC(=O)[C@@]1(Cc2ccccc2)[C@H]2c3cc(C(=O)N(C)C)n(Cc4c(CO)[nH]cc(C)c4=O)c3C[C@H]2CN1C(=O)c1ccccc1`: the AC50 was 12.6 µM (active).

As to `Cc1ccccc1-n1nc2c(c1NC(=O)c1c(-c3ccccc3Cl)noc1C)CSC2`, the AC50 entry is “inactive”.

Take `CCOC(=O)CCN1C(=O)[C@H]2[C@@H]3[C@H](O)[C@H](O)CC(=O)[C@H]3CC[C@H]2C1=O`: the activity, negative = inhibition is -6.39% [at 11.4 µM] (inactive).

As to `CN1CCCC2(CCN(C(=O)c3cnccn3)CC2)C1`, the AC50 result was “inactive”.

For `Cc1cccc(N(C)C(=S)Oc2ccc3ccccc3c2)c1`, the AC50 result was “inactive”.

On to `C=CC[C@@H]1C=C[C@H](ON=C(C)C)[C@H](CO)O1`, for which the activity, negative = inhibition was 9.56% [at 11.4 µM] (inactive).

As to `O=c1c(-c2ccc(Cl)cc2)nc2cnc(N3CCOCC3)nc2n1CCc1ccccc1`, the AC50 result is “inactive”.

With `Nc1nc(-c2cccc([N+](=O)[O-])c2)cc(-c2cc(-c3cccc([N+](=O)[O-])c3)nc(N)n2)n1`, the activity, negative = inhibition is -5.72% [at 11.4 µM] (inactive).

For `CN(CCCNC(=O)c1cccn2c(=O)c3ccccc3nc12)Cc1ccccc1`, the AC50 was 2.24 µM (active).

With `O=C(O)c1cccc(SSc2cccc(C(=O)O)c2)c1`, the activity, negative = inhibition was -12% [at 11.4 µM] (inactive).

Consider `COc1ccc(/C(C)=N/NC(=O)c2ccc(CSc3cccc4cccnc34)cc2)cc1OC`, for which the AC50 result was “inactive”.

For `CN(C)CCN(Cc1ccc(Cl)cc1)c1ccccn1`, the concentration at half-maximal activity (AC50) is 0.02 µM (active).

As for `Cc1cccc(Nc2ccncc2S(=O)(=O)NC(=O)NC(C)C)c1`, the AC50 entry is “inactive”.

Consider `CCC(=O)N1CCc2cc(S(=O)(=O)NC(C(=O)NCc3ccc(F)cc3)C(C)C)ccc21` (stereo unspecified), for which the AC50 result is “inactive”.

Consider `C=C[C@H](N)CCC(=O)O`, for which the AC50 result is “inactive”.

For the compound `CC(CC(=O)O)CC(=O)Nc1ccc(S(N)(=O)=O)cc1` (stereo unspecified), the AC50 entry was “inactive”.

`N#Cc1cccc(-c2nc(NCc3ccccc3)c3ccccc3n2)c1`: the AC50 is 10 µM (active).

With `CC(C)=CC(=O)OCC(=O)Nc1ncc(Cl)c(C)c1Cl`, the AC50 entry was “inactive”.

Regarding `O=C(O)[C@@H](O)[C@@H](O)[C@@H](O)[C@@H](O)C(=O)O` (tested in a mixture with another compound), the activity, negative = inhibition is -8.07% [at 25.6 µM] (inactive).

For `CC(=O)OC[C@H]1O[C@@H](ON=C(C)C)[C@H](OC(C)=O)[C@@H](OC(C)=O)[C@H]1OC(C)=O`, the AC50 is 3.16 µM (active).

In the case of `CC(=O)c1ccc(OC(=O)C2c3ccccc3Oc3ccccc32)cc1`, the AC50 result is “inactive”.

For the compound `O=c1c2ccccc2nc(SCc2ccccc2Cl)n1Cc1ccccc1`, the AC50 entry was “inactive”.

In the case of `COc1ccc(CCN2C(=O)C(O)=C(C(=O)c3ccco3)C2c2cccs2)cc1OC` (stereo unspecified), the AC50 result was “inactive”.

Regarding `c1cncc(-c2nccc(NCc3cccs3)n2)c1`, the half-maximal activity concentration (AC50) is 0.631 µM (active).

Take `CC(C)Oc1ccc(CSC(=N)N)cc1`: the half-maximal activity concentration (AC50) was 14.1 µM (active).

For the compound `O=C(CSCc1c(F)cccc1Cl)NCC1CCCO1` (stereo unspecified), the AC50 result was “inactive”.

For the compound `N[C@H](C(=O)O)C1[C@H](C(=O)O)[C@H]1C(=O)O` (stereo partly specified), the AC50 was 7.94 µM (active).

With `Cc1cccc2c1OCC/C2=N\NC(=O)COc1ccccc1`, the AC50 result is “inactive”.

Turning to `CNC(=S)Nc1ccc(Nc2ccccc2)cc1`, the AC50 result is “inactive”.

Turning to `O=c1c(-c2ccccc2)nc2cnc(N3CCOCC3)nc2n1-c1ccccc1`, the AC50 result was “inactive”.

For the compound `C[C@](O)(c1ccccc1)c1nccc2ccccc12`, the activity, negative = inhibition is -11.5% [at 11.4 µM] (inactive).

On to `CO[C@@H]1COC(=O)[C@H](C)NC(=O)[C@@H](C)COC(=O)CCC[C@H]1C`, for which the activity, negative = inhibition was 8.56% [at 11.4 µM] (inactive).

In the case of `Fc1cccc(Cl)c1CSc1ncn[nH]1`, the AC50 result was “inactive”.

With `O=C(c1cnccn1)N1CCC[C@@]2(CCN(Cc3ccncc3)C2)C1`, the AC50 result is “inactive”.

With `Cc1cc(N(CN2CCCC2=O)C(=O)c2ccc(F)cc2)no1`, the AC50 result was “inactive”.

On to `COc1ccc(C(=O)NC2CCN(C(=S)Nc3cccc(C)c3)CC2)cc1`, for which the AC50 result is “inactive”.

Turning to `COCc1cc(=O)[nH]c2cc(NC(=O)C(F)(F)F)c(C)cc12`, the AC50 entry was “inactive”.

`CO[C@@H]1COC(=O)C/C=C\[C@H](C)[C@H](OC)COC(=O)[C@H]2CCCN2C(=O)C/C=C\[C@H]1C`: the activity, negative = inhibition is 6.57% [at 11.4 µM] (inactive).

`C#CCCCO/N=C1/C[C@@H](O)[C@@H](O)[C@@H]2[C@@H]3C(=O)N(CC)C(=O)[C@H]3CC[C@H]12`: the activity, negative = inhibition is 14.7% [at 11.4 µM] (inactive).

Regarding `COc1ccc2c(=O)cc(-c3ccncc3)oc2c1OC`, the activity, negative = inhibition is 12.2% [at 11.4 µM] (inactive).

Take `CC(Oc1ccccc1)c1ccnn1S(=O)(=O)c1ccccc1` (stereo unspecified): the AC50 entry was “inactive”.

For `COc1ccccc1CNc1ncnc2ccc(-c3cccnc3)cc12`, the AC50 was 5.01 µM (active).

In the case of `CCn1c(CCCc2nc3c([nH]2)c(=O)n(C)c(=O)n3C)nc2c1c(=O)n(C)c(=O)n2C`, the activity, negative = inhibition is 8.15% [at 11.4 µM] (inactive).

For `CCC[C@H]1C[C@H](C(=O)N[C@H]([C@@H]2O[C@H](SC)[C@@H](O)[C@H](O)[C@@H]2O)[C@H](C)O)N(C)C1`, the activity, negative = inhibition was 2.09% [at 25.6 µM] (inactive).

`COc1ccccc1C(c1nnnn1C(C)(C)C)N1CCCc2ccccc21` (stereo unspecified): the AC50 entry is “inactive”.

With `CC(=O)OC[C@@H]1O[C@H](CCO/N=C(\C)CCN2CCc3nc(-c4ccccc4)c(-c4ccccc4)cc3C2)C=C[C@@H]1OC(C)=O`, the activity, negative = inhibition is -10.6% [at 11.4 µM] (inactive).

Regarding `Cn1c(/C=N/NC(=O)c2ccccc2Br)nc2ccccc21`, the AC50 result is “inactive”.

`CO[C@H]1COC(=O)C/C=C\[C@@H](C)[C@H](OC)COC(=O)CCC[C@@H]1C`: the activity, negative = inhibition is 17.9% [at 11.4 µM] (inactive).

Take `CC(C)C(C(=O)O)N1C(=O)/C(=C/C=C/c2ccco2)SC1=S` (stereo unspecified): the AC50 result was “inactive”.

As to `C[C@@H](C(=O)O)c1ccc(C(=O)c2cccs2)cc1`, the AC50 entry is “inactive”.

Regarding `COc1ccc(NC(=O)C2(c3ccc(NC(=O)c4ccc(OC(C)=O)cc4)cc3)CCCC2)cc1`, the AC50 result is “inactive”.

As to `COc1ccc(CN2C(=O)CN(C3CCCCCC3)C(=O)C2c2ccc(OC)c(OC)c2)cc1` (stereo unspecified), the AC50 entry was “inactive”.

`Cn1c(=O)c(-c2cccs2)nc2cnc(N3CCNCC3)nc21`: the AC50 entry is “inactive”.

With `O=C1CC(N2CCN(C(c3ccccc3)c3ccccc3)CC2)C(=O)N1Cc1ccc(N2CCCC2=O)cc1` (stereo unspecified), the AC50 result is “inactive”.
